In PubChem BioAssay AID1851 (National Center for Advancing Translational Sciences (NCATS), 2009):
Hit rate of the full screen: of about 16,000 compounds, about 4,000 (25%) were called active. Roughly 26% stayed inconclusive and do not appear here. Calls follow the shape of the dose curve; as a rule, active = well fitted curve in the direction sought with a large enough effect; inconclusive = small, poorly fitted or top-dose-only effect, or effect the other way; inactive = no such curve, though single readings can be large or run the other way. Only a sample is shown.

Target: Cytochrome P450 2C9 (Homo sapiens) (UniProt P11712)
Sequence (P11712 whole entry, looked up): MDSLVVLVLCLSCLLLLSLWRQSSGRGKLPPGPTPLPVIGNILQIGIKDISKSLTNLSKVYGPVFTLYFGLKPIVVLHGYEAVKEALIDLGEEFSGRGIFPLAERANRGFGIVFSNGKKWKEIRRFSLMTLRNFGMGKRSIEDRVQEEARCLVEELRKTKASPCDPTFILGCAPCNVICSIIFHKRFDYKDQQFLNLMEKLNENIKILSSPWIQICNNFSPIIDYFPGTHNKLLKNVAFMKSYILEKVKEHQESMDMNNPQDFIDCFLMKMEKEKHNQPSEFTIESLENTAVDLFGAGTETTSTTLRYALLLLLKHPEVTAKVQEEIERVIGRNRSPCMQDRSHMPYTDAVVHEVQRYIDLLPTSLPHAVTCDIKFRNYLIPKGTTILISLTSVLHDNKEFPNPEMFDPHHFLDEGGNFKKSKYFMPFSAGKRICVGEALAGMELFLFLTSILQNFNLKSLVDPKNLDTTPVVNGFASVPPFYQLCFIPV
Test: Cytochrome panel assay with activity outcomes
Settings: recombinant CYP, pro-luciferin dealkylation, luminescence, p450-cyp2c9; series mostly up to 57.1 µM
% is scaled to controls: 0 for no effect and ±100 for the full control effect.

Structure (SMILES)	AC50	activity, negative = inhibition
CCN(CC)CCN1C(=O)c2cccc3cc(N)cc(c23)C1=O	–	13.4% [at 11.4 µM] (inactive)
CC(=O)OC[C@H]1O[C@@H](O/N=C2/[C@H]3O[C@@H]3[C@@H](O)[C@H]3[C@H]2CCn2c(=O)n(-c4ccccc4)c(=O)n23)[C@H](OC(C)=O)[C@@H](OC(C)=O)[C@@H]1OC(C)=O	–	10.3% [at 11.4 µM] (inactive)
CCCc1nc2sc3ccccc3c(=O)c2c(=O)n1CCOC	inactive	–
CCc1ccc(-c2csc(NC(=O)C3CCCO3)c2C(=O)OC(C)C)cc1 (stereo unspecified)	4.47 µM (active)	–
Cc1cc(C(F)F)n2nc(C(=O)Nc3cccnc3Cl)nc2n1	inactive	–
COc1cccc2c(=O)c(C(=O)NCc3cccs3)c[nH]c12	6.31 µM (active)	–
O=c1c(-c2ccc(F)c(F)c2)nc2cncnc2n1Cc1ccccc1Cl	5.01 µM (active)	–
O=C(Nc1cnc2ccccc2c1)c1cccc(-n2cnnn2)c1	inactive	–
CC(=O)O[C@@H](C)C[N+](C)(C)C	inactive	–
O=C(O)c1ccc2c(c1)C(=O)N(C(Cc1ccc(O)cc1)C(=O)O)C2=O (stereo unspecified)	inactive	–
Cn1c(=O)c2c(nc(NCCNc3nc4c(c(=O)n(C)c(=O)n4C)n3C)n2C)n(C)c1=O	–	3.94% [at 11.4 µM] (inactive)
COc1ccc2c(c1OC)C(=O)N(C(C)C(=O)O)C2=O (stereo unspecified)	inactive	–
O=c1c(-c2ccc(F)cc2)nc2cnc(N3CCOCC3)nc2n1Cc1cccs1	inactive	–
O=C(CSc1c[nH]c2ccccc12)N1CCOCC1	inactive	–
CC(C)(CO[C@H]1C[C@H]2CC[C@@]1(C)C2(C)C)[N+](=O)[O-]	–	-3.36% [at 11.4 µM] (inactive)
C/C(CCN1CCc2nc(-c3ccccc3)c(-c3ccccc3)cc2C1)=N\OC[C@@H](C)[C@H](OCc1ccccc1)C(C)C	–	-9.58% [at 11.4 µM] (inactive)
CCOc1ccc(-n2c(SCC(=O)Nc3ccc(OC)cc3OC)nc3c(c2=O)SCC3)cc1	4.47 µM (active)	–
C=C1C=C(Br)C2(OCCCO2)[C@H]2OC12 (stereo partly specified)	–	13.6% [at 11.4 µM] (inactive)
COc1ccc(O[C@H]2C=C[C@@H](c3ccccc3)O[C@@H]2CO/N=C\[C@@H](C)[C@H](OCc2ccccc2)C(C)C)cc1	–	-24.2% [at 11.4 µM] (inactive)
CC(=O)N[C@@H](C(=O)O)C(C)(C)SN=O	inactive	–
COc1cccc(Cn2nnc3c(=O)[nH]c(C4CCCN(C(=O)c5ccccc5Cl)C4)nc32)c1 (stereo unspecified)	5.01 µM (active)	–
COc1cccc(/C=N\NC(=O)c2cc(OCC(F)(F)F)ccc2OCC(F)(F)F)c1	inactive	–
COc1cccc(Cn2c(=O)c(-c3cccc(C#N)c3)nc3cnc(OC)nc32)c1	12.6 µM (active)	–
Cc1ccsc1/C=C1/SC(=O)N(CC(=O)N2CCOCC2)C1=O	inactive	–
O[C@]1(c2ccccc2)c2ccccc2NC2=NCCN21	–	3.96% [at 11.4 µM] (inactive)
O=C(Nc1ccc([N+](=O)[O-])cc1Cl)c1cc(Cl)ccc1O	0.631 µM (active)	–
